Measurements reported in PubChem BioAssay (NCATS).
Values without a mark were called inactive. Results filed as inconclusive are left out. The source made the active and inactive calls. The call rests on the fitted dose curve; in most records, active means well fitted curve in the direction sought with a large enough effect; inconclusive means small, poorly fitted or top-dose-only effect, or another doubt; inactive means no such curve, though single readings can be large; an effect the other way counts as inactive or inconclusive. Numbered stars: 1 amine (or outer) side, 2 acyl side, 3 side chain; on linkers, the order of the positions; unused ones are H or OH. Bridge positions count the residues as written; N and C are the ends. Square brackets hold non-standard residues; d marks the D form. Peptide text beside a SMILES is read from it. I, II: the chains in the order shown. Actinocin(9to1) = Cc1c2oc3c(C)ccc(C(=O)[*:1])c3nc-2c(C(=O)[*:2])c(N)c1=O; NMeV = CN[C@H](C(=O)O)C(C)C; Sar = CNCC(=O)O

System: not listed separately
Experiment: Cell Viability - LYMP2-022 (AID 987); further: nearly all actives have a fitted effect of over 55% in size; further: potency means the concentration at half of the fitted maximal effect;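 on viability change, negative = cytotoxic: 0% = DMSO alone and full effect = tetraoctylammonium bromide at 92 µM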
Settings: LYMP2-022 lymphoblastoid cell viability; series mostly up to 92.2 µM; viability change, negative = cytotoxic: at the top concentration
Procedure, shortened: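 In this qHTS cytotoxicity screen, compound titrations were incubated 24 hr at 37 C with human lymphoblastoid cells in complete medium. Luciferase-based ATP luminescence provided the viability signal.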

Compound | viability change, negative = cytotoxic [%] | Potency
O=C(O)CCCCC(=O)O | -2.93 | 
CC(C)(C)CC(C)(C)c1ccc(OCCOCC[N+](C)(C)Cc2ccccc2)cc1 |  | 15.8 µM (active)
CC(=O)Oc1ccc(C(c2ccc(OC(C)=O)cc2)c2ccccn2)cc1 | -8.53 | 
Nc1ccc(C(=O)O)cc1 | -11 | 
O=c1ccc2ccccc2o1 | -6.93 | 
CN(C)/N=N/c1nc[nH]c1C(N)=O | 2.78 | 
C=CCc1ccc(O)c(OC)c1 | 13.9 | 
CC/C(=C(/CC)c1ccc(O)cc1)c1ccc(O)cc1 | -24.8 | 
COc1cccc2c1C(=O)c1c(O)c3c(c(O)c1C2=O)C[C@@](O)(C(C)=O)C[C@@H]3O[C@H]1C[C@H](N)[C@H](O)[C@H](C)O1 |  | 0.1 µM (active)
Cc1c2oc3c(C)ccc(C(=O)N[C@@H]4C(=O)N[C@H](C(C)C)C(=O)N5CCC[C@H]5C(=O)N(C)CC(=O)N(C)[C@@H](C(C)C)C(=O)O[C@@H]4C)c3nc-2c(C(=O)N[C@@H]2C(=O)N[C@H](C(C)C)C(=O)N3CCC[C@H]3C(=O)N(C)CC(=O)N(C)[C@@H](C(C)C)C(=O)O[C@@H]2C)c(N)c1=O (I: T[dV]P[Sar][NMeV] / II: T[dV]P[Sar][NMeV]; ester I:1-I:C, II:1-II:C; linker I:N-II:N via Actinocin(9to1)) |  | 0.0126 µM (active)
NC(=NCCCCCCN=C(N)/N=C(\N)Nc1ccc(Cl)cc1)/N=C(\N)Nc1ccc(Cl)cc1 |  | 39.8 µM (active)
CCCCCCc1ccc(O)cc1O | -16.7 | 
Oc1ccc(O)cc1 |  | 39.8 µM (active)
COc1cccc2c1C(=O)c1c(O)c3c(c(O)c1C2=O)C[C@@](O)(C(=O)CO)C[C@@H]3O[C@H]1C[C@H](N)[C@H](O)[C@H](C)O1 |  | 0.251 µM (active)
C[C@]12CC[C@@H]3c4ccc(O)cc4CC[C@H]3[C@@H]1CC[C@@H]2O | -34.2 | 
COC1=CC(=O)C[C@@H](C)[C@]12Oc1c(Cl)c(OC)cc(OC)c1C2=O | -34 | 
O=C1OC(c2ccc(O)cc2)(c2ccc(O)cc2)c2ccccc21 | -10.5 | 
CC(=O)O[C@]1(C(C)=O)CC[C@H]2[C@@H]3C[C@H](C)C4=CC(=O)CC[C@]4(C)[C@H]3CC[C@@]21C |  | 39.8 µM (active)
CC(O)C(=O)O (stereo unspecified) | 12.1 | 

System: not listed separately
Experiment: Cell Viability - LYMP2-026 (AID 989);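 further: cells exposed to compound for 24 h at 37 °C; nearly all actives have a fitted effect of over 50% in size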; further: potency means the concentration at half of the fitted maximal effect; on activity change, negative = cytotoxic: on the % scale 0 is the no-effect control and ±100 the full control effect
Settings: LYMP2-026 lymphoblastoid cell viability, qHTS; series mostly up to 92.2 µM; activity change, negative = cytotoxic: at the top concentration
Procedure, shortened: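 Acute toxicity screen in complete culture medium, with 24 hr compound exposure at 37 C. Viability read as cellular ATP via luciferase reaction, with tetraoctylammonium bromide (6.4pM to 92 uM) as positive control.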

Compound | activity change, negative = cytotoxic [%] | Potency
O=C(O)CCCCC(=O)O | -6.3 | 
CC(C)(C)CC(C)(C)c1ccc(OCCOCC[N+](C)(C)Cc2ccccc2)cc1 |  | 31.6 µM (active)
CC(=O)Oc1ccc(C(c2ccc(OC(C)=O)cc2)c2ccccn2)cc1 | -4.7 | 
Nc1ccc(C(=O)O)cc1 | 3.5 | 
O=c1ccc2ccccc2o1 | 6.85 | 
CN(C)/N=N/c1nc[nH]c1C(N)=O | -7.64 | 
C=CCc1ccc(O)c(OC)c1 | -2.23 | 
CC/C(=C(/CC)c1ccc(O)cc1)c1ccc(O)cc1 | -15.7 | 
NC(=NCCCCCCN=C(N)/N=C(\N)Nc1ccc(Cl)cc1)/N=C(\N)Nc1ccc(Cl)cc1 |  | 50.1 µM (active)
CCCCCCc1ccc(O)cc1O | 3.25 | 
Oc1ccc(O)cc1 | -24.2 | 
COc1cccc2c1C(=O)c1c(O)c3c(c(O)c1C2=O)C[C@@](O)(C(=O)CO)C[C@@H]3O[C@H]1C[C@H](N)[C@H](O)[C@H](C)O1 |  | 0.501 µM (active)
C[C@]12CC[C@@H]3c4ccc(O)cc4CC[C@H]3[C@@H]1CC[C@@H]2O | -26.1 | 
COC1=CC(=O)C[C@@H](C)[C@]12Oc1c(Cl)c(OC)cc(OC)c1C2=O | -6.86 | 
O=C1OC(c2ccc(O)cc2)(c2ccc(O)cc2)c2ccccc21 | -16.9 | 
CC(O)C(=O)O (stereo unspecified) | 0.45 | 

Biological target: Alpha-galactosidase A (Homo sapiens) (UniProt P06280)
Experiment: Counterscreen for Glucocerebrosidase Inhibitors: qHTS Assay for Human alpha-Galactosidase at pH 4.5 (AID 992); further: 0% is about no effect
Settings: purified enzyme, fluorogenic substrate; series mostly up to 76.9 µM; activity change, negative = inhibition: at the top concentration
Procedure, shortened: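 Citrate buffer pH 4.5, Tween-20 0.005%. Enzyme 2 nM, substrate 80 uM, 20 min RT. Stop pH 10. Fluorescence Ex 365/Em 440. AC50 by Hill fit.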

Chain of Alpha-galactosidase A (Homo sapiens) (P06280 whole entry, looked up): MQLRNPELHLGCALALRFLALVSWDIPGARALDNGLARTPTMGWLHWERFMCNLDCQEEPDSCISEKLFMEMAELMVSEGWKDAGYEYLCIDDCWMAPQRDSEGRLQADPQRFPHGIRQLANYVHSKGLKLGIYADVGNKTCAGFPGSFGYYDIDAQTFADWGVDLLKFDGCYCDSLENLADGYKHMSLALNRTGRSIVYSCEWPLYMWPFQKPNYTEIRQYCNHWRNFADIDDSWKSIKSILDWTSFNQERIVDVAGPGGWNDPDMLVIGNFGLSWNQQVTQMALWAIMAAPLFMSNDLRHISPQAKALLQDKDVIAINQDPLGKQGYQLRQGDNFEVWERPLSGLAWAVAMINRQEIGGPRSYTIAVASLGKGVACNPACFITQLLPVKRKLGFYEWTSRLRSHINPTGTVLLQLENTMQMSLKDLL

Compound | activity change, negative = inhibition [%]
COc1cc(NS(C)(=O)=O)ccc1Nc1c2ccccc2nc2ccccc12 | 47.4
Oc1cc(O)c2c(c1)O[C@H](c1ccc(O)c(O)c1)[C@H](O)C2 | 1.16
O=C1CCC(c2ccc(-n3ccnc3)cc2)=NN1 | -1.81
C[C@@H]1C(=O)NC2=Nc3cccc(Cl)c3CN21 | -2.68
Oc1ccc(O)cc1 | 0.0889
C[C@]12CC[C@@H]3c4ccc(O)cc4CC[C@H]3[C@@H]1CC[C@@H]2O | -0.535
CN1[C@@H]2CC[C@H]1CC(OC(=O)c1c[nH]c3ccccc13)C2 (stereo partly specified) | 1.51
CN1CCC[C@@H]1c1cccnc1 | 0.345
COc1cc(-c2ccc(=O)[nH]n2)ccc1OC(F)F | 0.689
CCCC1O[C@@H]2C[C@H]3[C@@H]4CCC5=CC(=O)C=C[C@]5(C)[C@H]4[C@@H](O)C[C@]3(C)[C@]2(C(=O)CO)O1 (stereo partly specified) | -1.59

System: not listed separately
Experiment: Cell Viability - LYMP1-002 - Assay at 24 hr (AID 993); further: potency means the concentration at half of the fitted maximal effect; on activity change, negative = cytotoxicity: on the % scale 0 is the no-effect control and ±100 the full control effect
Settings: LYMP1-002 lymphoblastoid cells viability; series mostly up to 92.2 µM; activity change, negative = cytotoxicity: at the top concentration
Procedure, shortened: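 Viability was judged from intracellular ATP using a luciferase read-out, following a 24-hour compound incubation at 37 C of lymphoblastoid cells seeded at 2500 per well. Concentration-response data were fitted to the Hill equation for AC50.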

Compound | activity change, negative = cytotoxicity [%] | Potency
Oc1ccc(Cl)cc1Sc1cc(Cl)ccc1O | -26 | 
O=C(O)CCCCC(=O)O | 9.39 | 
CC(C)(C)CC(C)(C)c1ccc(OCCOCC[N+](C)(C)Cc2ccccc2)cc1 |  | 50.1 µM (active)
CC(=O)Oc1ccc(C(c2ccc(OC(C)=O)cc2)c2ccccn2)cc1 | 2.22 | 
Nc1ccc(C(=O)O)cc1 | 8.53 | 
O=c1ccc2ccccc2o1 | -3.64 | 
CN(C)/N=N/c1nc[nH]c1C(N)=O | 0.0932 | 
C=CCc1ccc(O)c(OC)c1 | -2.55 | 
CC/C(=C(/CC)c1ccc(O)cc1)c1ccc(O)cc1 | -6.49 | 
COc1cccc2c1C(=O)c1c(O)c3c(c(O)c1C2=O)C[C@@](O)(C(C)=O)C[C@@H]3O[C@H]1C[C@H](N)[C@H](O)[C@H](C)O1 |  | 0.794 µM (active)
Cc1c2oc3c(C)ccc(C(=O)N[C@@H]4C(=O)N[C@H](C(C)C)C(=O)N5CCC[C@H]5C(=O)N(C)CC(=O)N(C)[C@@H](C(C)C)C(=O)O[C@@H]4C)c3nc-2c(C(=O)N[C@@H]2C(=O)N[C@H](C(C)C)C(=O)N3CCC[C@H]3C(=O)N(C)CC(=O)N(C)[C@@H](C(C)C)C(=O)O[C@@H]2C)c(N)c1=O (I: T[dV]P[Sar][NMeV] / II: T[dV]P[Sar][NMeV]; ester I:1-I:C, II:1-II:C; linker I:N-II:N via Actinocin(9to1)) |  | 0.0079 µM (active)
Oc1c(Cl)cc(Cl)cc1Sc1cc(Cl)cc(Cl)c1O | -13.2 | 
NC(=NCCCCCCN=C(N)/N=C(\N)Nc1ccc(Cl)cc1)/N=C(\N)Nc1ccc(Cl)cc1 |  | 39.8 µM (active)
CCCCCCc1ccc(O)cc1O | -0.468 | 
Oc1ccc(O)cc1 |  | 39.8 µM (active)
COc1cccc2c1C(=O)c1c(O)c3c(c(O)c1C2=O)C[C@@](O)(C(=O)CO)C[C@@H]3O[C@H]1C[C@H](N)[C@H](O)[C@H](C)O1 |  | 1 µM (active)
C[C@]12CC[C@@H]3c4ccc(O)cc4CC[C@H]3[C@@H]1CC[C@@H]2O | -2.35 | 
COC1=CC(=O)C[C@@H](C)[C@]12Oc1c(Cl)c(OC)cc(OC)c1C2=O | -12.2 | 
O=C1OC(c2ccc(O)cc2)(c2ccc(O)cc2)c2ccccc21 | 4.76 | 
CC(=O)O[C@]1(C(C)=O)CC[C@H]2[C@@H]3C[C@H](C)C4=CC(=O)CC[C@]4(C)[C@H]3CC[C@@]21C | -6.13 | 
CC(O)C(=O)O (stereo unspecified) | 6.3 | 
